# Assay results reported in publication PMC7862700, “An all-to-all approach to the identification of sequence-specific readers for epigenetic DNA modifications on cytosine”.
# Key:
# Test in all cases: DAPPL (digital affinity profiling via proximity ligation, sequencing); 10 mM Tris-HCl pH 7.5, 50 mM NaCl, 1 mM DTT, 4% glycerol, room temperature, 30 min; GST-TFs on glutathione beads, 16-mer random dsDNA library, 0.1% formaldehyde crosslink after washing; high values mean tight binding
# FEV = target: T1, FEV (Homo sapiens, UniProt Q99581 1-238); settings: protein: recombinant; tags: N-terminal GST; dsDNA, one strand shown
# T1 sequence: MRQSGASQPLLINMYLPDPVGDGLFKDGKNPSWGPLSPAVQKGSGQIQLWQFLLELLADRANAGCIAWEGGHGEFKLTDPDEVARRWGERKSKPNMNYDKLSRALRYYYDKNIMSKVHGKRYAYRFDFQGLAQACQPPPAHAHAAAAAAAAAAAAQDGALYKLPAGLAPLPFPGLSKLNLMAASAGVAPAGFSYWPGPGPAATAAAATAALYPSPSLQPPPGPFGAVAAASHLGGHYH
# How it was run: (§1)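 Yeast served to express human transcription factors as GST fusions, which were then captured on glutathione beads and labelled with DNA barcodes. Pooled with a tag-only sample, they were incubated with 200 nmole of a 16-mer random double-stranded DNA library for 30 min at room temperature in Tris/NaCl/DTT/glycerol buffer, washed, crosslinked with 0.1% formaldehyde, ligated by proximity, amplified by PCR and sequenced. Dividing each hexamer's read frequency for a factor by its frequency for the tag-only sample gives the binding signal.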
# ETV5 = ETV5 (Homo sapiens, UniProt P41161 1-510); settings: protein: recombinant; tags: N-terminal GST; dsDNA, one strand shown
# How it was run: as §1
# HSF1 = HSF1 (Homo sapiens, UniProt Q00613 1-529); settings: protein: recombinant; tags: N-terminal GST; chain copies: 3; dsDNA, one strand shown
# How it was run: as §1
# SPIC = target: T2, SPIC (Homo sapiens, UniProt Q8N5J4 1-248); settings: protein: recombinant; tags: N-terminal GST; dsDNA, one strand shown
# T2 sequence: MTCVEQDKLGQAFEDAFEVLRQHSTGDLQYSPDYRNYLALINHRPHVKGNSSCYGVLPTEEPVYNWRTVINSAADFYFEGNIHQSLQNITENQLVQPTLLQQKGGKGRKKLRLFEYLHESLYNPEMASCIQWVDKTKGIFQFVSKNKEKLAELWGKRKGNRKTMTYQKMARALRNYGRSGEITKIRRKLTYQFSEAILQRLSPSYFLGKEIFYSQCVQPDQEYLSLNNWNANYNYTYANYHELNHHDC
# How it was run: as §1
# ELF4 = ELF4 (Homo sapiens, UniProt Q99607 1-663); settings: protein: recombinant; tags: N-terminal GST; dsDNA, one strand shown
# How it was run: as §1
# ELK4 = target: T3, ELK4 (Homo sapiens, UniProt P28324-2 1-405); settings: protein: recombinant; tags: N-terminal GST; dsDNA, one strand shown
# T3 sequence: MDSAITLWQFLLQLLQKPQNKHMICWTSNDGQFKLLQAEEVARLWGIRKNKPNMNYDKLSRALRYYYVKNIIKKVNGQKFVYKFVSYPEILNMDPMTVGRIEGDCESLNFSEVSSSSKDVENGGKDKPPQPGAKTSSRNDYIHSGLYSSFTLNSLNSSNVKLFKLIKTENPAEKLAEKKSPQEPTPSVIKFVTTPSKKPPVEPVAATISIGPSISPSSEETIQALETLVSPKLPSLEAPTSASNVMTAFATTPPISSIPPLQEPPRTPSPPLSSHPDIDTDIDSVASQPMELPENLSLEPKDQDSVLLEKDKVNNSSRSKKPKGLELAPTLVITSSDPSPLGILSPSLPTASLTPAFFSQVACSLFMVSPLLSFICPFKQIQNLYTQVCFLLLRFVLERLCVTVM
# How it was run: as §1
# ETV2 = target: T4, ETV2 (Homo sapiens, UniProt O00321 1-342); settings: protein: recombinant; tags: N-terminal GST; dsDNA, one strand shown
# T4 sequence: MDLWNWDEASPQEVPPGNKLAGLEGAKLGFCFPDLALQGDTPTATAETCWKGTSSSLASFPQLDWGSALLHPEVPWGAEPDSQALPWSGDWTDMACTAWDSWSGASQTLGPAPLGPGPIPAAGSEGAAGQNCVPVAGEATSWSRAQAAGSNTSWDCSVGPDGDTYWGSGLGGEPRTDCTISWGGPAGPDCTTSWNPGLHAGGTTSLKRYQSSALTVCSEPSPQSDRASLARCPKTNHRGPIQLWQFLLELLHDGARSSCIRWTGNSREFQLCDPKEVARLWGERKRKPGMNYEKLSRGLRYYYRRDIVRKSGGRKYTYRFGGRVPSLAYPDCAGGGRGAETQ
# How it was run: as §1
# ELF3 = target: T5, ELF3 (Homo sapiens, UniProt P78545 1-371); settings: protein: recombinant; tags: N-terminal GST; dsDNA, one strand shown
# T5 sequence: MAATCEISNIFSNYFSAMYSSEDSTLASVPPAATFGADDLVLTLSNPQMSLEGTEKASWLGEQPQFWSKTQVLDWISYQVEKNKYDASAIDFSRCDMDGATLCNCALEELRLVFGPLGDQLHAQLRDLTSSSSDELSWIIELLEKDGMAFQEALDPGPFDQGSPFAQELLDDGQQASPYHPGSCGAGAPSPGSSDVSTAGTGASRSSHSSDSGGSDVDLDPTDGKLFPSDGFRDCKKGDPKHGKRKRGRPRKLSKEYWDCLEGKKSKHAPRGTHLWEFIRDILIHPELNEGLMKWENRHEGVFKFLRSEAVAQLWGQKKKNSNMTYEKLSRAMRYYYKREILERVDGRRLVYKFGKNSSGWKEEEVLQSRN
# How it was run: as §1
# CRX = CRX (Homo sapiens, UniProt O43186 1-299); settings: protein: recombinant; tags: N-terminal GST; dsDNA, one strand shown
# How it was run: as §1
# ETV1 = ETV1 (Homo sapiens, UniProt P50549 1-477); settings: protein: recombinant; tags: N-terminal GST; dsDNA, one strand shown
# How it was run: as §1
# ERF = target: T6, ERF (Homo sapiens, UniProt P50548 1-548); settings: protein: recombinant; tags: N-terminal GST; dsDNA, one strand shown
# T6 sequence: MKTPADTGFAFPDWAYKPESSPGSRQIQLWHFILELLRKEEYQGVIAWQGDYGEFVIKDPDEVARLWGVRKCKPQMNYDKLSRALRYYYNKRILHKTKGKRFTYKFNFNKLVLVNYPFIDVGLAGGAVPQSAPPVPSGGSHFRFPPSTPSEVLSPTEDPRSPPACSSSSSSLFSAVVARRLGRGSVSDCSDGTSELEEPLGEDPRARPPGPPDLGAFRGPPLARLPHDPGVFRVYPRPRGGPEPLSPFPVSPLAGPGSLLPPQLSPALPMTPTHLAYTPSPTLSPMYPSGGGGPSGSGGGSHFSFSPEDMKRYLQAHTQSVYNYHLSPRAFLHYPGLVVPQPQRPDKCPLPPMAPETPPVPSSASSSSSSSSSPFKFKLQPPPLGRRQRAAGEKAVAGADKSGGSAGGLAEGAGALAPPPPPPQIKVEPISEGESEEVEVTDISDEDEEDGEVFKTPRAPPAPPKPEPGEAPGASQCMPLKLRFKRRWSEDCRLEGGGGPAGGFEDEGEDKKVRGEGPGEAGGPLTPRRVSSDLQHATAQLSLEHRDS
# How it was run: as §1
# ETV3L = target: T7, ETV3L (Homo sapiens, UniProt Q6ZN32 1-361); settings: protein: recombinant; tags: N-terminal GST; dsDNA, one strand shown
# T7 sequence: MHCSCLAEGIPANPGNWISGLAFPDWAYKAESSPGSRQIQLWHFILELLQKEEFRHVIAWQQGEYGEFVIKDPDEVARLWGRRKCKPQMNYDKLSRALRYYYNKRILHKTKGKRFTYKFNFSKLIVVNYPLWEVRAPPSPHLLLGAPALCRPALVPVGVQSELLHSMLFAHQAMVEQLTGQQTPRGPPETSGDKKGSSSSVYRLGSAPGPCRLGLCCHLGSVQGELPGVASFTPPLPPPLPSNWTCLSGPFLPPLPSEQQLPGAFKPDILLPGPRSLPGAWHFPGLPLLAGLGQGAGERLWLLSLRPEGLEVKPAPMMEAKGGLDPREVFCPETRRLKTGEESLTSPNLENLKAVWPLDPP
# How it was run: as §1
# ETS2 = target: T8, ETS2 (Homo sapiens, UniProt P15036 1-469); settings: protein: recombinant; tags: N-terminal GST; dsDNA, one strand shown
# T8 sequence: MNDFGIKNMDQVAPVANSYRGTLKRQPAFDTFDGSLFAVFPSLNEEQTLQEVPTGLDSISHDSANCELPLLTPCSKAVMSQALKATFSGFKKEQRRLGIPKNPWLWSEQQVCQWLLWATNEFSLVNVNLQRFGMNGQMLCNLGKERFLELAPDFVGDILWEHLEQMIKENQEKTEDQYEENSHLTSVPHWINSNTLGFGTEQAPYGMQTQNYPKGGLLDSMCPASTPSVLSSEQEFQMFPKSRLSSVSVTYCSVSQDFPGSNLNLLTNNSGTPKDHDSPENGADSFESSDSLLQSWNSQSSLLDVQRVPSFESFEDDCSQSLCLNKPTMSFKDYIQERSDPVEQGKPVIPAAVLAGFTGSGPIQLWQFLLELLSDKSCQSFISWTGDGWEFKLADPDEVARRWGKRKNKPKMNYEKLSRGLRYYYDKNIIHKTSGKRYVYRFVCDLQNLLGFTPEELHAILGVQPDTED
# How it was run: as §1
# SPDEF = target: T9, SPDEF (Homo sapiens, UniProt O95238 1-335); settings: protein: recombinant; tags: N-terminal GST; dsDNA, one strand shown
# T9 sequence: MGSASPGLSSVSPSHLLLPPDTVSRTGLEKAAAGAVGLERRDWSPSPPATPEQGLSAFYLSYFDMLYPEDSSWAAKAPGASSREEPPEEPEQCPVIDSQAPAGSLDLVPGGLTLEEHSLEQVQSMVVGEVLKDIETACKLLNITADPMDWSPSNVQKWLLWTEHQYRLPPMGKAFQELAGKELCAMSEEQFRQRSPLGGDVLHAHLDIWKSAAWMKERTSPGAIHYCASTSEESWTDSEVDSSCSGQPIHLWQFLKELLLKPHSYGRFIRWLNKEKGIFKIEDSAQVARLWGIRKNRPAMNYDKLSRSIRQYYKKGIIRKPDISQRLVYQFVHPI
# How it was run: as §1
# ETV7 = target: T10, ETV7 (Homo sapiens, UniProt Q9Y603 1-341); settings: protein: recombinant; tags: N-terminal GST; dsDNA, one strand shown
# T10 sequence: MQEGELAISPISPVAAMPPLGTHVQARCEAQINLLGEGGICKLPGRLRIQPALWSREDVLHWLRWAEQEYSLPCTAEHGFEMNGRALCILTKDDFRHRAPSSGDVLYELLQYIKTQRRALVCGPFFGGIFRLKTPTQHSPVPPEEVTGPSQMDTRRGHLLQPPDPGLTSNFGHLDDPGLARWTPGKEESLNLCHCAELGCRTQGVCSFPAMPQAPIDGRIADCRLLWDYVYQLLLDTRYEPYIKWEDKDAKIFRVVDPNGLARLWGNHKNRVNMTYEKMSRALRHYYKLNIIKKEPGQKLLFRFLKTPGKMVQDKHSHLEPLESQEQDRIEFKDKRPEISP
# How it was run: as §1
# ELF5 = target: T11, ELF5 (Homo sapiens, UniProt Q9UKW6-2 1-255); settings: protein: recombinant; tags: N-terminal GST; dsDNA, one strand shown
# T11 sequence: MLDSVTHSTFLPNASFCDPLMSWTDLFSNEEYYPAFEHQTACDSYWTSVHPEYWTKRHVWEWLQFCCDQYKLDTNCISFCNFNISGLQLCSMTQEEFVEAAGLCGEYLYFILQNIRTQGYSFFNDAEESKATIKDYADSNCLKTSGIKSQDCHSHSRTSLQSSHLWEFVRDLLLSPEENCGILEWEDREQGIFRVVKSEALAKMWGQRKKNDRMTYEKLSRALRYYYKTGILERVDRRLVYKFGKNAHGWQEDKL
# How it was run: as §1
# ETV3 = target: T12, ETV3 (Homo sapiens, UniProt P41162-2 1-143); settings: protein: recombinant; tags: N-terminal GST; dsDNA, one strand shown
# T12 sequence: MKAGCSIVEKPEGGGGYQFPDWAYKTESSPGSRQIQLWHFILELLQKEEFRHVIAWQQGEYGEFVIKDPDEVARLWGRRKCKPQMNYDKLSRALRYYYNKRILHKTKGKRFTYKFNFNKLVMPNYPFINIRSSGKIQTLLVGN
# How it was run: as §1
# ETV6 = ETV6 (Homo sapiens, UniProt P41212 1-452); settings: protein: recombinant; tags: N-terminal GST; dsDNA, one strand shown
# How it was run: as §1
# Chain of ETV5 (P41161 whole entry): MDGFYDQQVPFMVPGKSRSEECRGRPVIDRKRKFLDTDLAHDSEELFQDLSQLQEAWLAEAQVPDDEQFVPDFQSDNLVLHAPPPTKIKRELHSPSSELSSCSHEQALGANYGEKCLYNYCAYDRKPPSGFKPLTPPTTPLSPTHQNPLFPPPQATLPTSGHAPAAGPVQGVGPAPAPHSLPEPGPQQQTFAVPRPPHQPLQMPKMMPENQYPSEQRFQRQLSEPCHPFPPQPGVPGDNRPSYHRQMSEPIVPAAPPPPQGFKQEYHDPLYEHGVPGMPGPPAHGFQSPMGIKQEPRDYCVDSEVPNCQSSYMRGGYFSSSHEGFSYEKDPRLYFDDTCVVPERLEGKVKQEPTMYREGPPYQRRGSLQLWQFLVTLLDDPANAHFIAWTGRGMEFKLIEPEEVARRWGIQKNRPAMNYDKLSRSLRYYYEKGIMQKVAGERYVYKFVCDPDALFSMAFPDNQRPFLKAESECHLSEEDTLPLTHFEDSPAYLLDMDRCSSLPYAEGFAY
# Chain of ETV6 (P41212 whole entry): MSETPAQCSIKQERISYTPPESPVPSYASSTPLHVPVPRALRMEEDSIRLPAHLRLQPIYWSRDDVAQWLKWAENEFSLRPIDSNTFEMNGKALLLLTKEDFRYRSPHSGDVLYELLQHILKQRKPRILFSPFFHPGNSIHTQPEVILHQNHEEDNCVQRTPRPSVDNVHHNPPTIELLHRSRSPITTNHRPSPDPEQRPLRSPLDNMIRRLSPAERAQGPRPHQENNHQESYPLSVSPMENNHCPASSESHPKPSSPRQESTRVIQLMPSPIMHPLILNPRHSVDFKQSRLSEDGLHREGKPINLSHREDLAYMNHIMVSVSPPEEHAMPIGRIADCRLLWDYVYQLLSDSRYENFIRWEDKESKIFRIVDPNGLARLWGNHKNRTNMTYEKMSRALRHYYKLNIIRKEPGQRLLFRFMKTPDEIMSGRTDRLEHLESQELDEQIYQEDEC
# Chain of CRX (O43186 whole entry): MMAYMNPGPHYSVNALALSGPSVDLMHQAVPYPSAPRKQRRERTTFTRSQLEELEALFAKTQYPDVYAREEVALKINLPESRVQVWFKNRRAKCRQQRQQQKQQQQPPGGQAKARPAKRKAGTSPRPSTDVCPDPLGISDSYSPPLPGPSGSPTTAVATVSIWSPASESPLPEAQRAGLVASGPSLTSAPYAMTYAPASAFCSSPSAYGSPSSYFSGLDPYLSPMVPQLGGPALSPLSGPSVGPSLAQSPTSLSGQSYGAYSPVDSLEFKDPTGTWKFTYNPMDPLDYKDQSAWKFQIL
# Chain of ELF4 (Q99607 whole entry): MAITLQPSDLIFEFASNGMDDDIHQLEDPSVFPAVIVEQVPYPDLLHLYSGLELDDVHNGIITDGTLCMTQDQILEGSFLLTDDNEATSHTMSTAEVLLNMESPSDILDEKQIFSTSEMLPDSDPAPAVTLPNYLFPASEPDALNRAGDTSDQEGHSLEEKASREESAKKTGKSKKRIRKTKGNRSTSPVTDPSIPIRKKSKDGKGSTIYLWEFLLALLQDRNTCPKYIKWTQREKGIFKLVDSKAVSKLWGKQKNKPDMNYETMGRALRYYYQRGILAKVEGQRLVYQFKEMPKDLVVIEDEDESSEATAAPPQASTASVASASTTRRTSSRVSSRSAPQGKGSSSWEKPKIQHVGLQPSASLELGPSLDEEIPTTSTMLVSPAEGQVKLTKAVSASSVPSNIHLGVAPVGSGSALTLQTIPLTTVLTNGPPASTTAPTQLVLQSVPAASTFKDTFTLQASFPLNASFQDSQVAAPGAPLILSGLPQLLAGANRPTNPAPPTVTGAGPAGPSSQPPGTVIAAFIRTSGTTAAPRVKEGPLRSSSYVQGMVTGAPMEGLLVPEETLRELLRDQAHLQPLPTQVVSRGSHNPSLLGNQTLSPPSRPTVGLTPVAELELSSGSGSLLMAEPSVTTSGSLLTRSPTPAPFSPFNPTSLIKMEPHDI
# Chain of HSF1 (Q00613 whole entry): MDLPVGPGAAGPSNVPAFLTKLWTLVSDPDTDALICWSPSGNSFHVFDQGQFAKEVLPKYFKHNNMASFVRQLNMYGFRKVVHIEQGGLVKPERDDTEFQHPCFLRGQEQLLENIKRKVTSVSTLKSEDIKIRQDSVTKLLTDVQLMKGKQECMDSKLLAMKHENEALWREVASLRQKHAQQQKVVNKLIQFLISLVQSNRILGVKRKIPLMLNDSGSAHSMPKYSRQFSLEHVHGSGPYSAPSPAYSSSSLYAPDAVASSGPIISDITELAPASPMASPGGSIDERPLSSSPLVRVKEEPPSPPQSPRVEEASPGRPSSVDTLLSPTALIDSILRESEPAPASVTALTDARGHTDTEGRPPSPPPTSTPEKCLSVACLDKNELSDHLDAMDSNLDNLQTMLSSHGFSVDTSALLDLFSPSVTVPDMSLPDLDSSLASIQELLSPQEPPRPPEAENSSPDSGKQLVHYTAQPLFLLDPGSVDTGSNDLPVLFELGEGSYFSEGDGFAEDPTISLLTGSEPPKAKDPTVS
# Chain of ETV1 (P50549 whole entry): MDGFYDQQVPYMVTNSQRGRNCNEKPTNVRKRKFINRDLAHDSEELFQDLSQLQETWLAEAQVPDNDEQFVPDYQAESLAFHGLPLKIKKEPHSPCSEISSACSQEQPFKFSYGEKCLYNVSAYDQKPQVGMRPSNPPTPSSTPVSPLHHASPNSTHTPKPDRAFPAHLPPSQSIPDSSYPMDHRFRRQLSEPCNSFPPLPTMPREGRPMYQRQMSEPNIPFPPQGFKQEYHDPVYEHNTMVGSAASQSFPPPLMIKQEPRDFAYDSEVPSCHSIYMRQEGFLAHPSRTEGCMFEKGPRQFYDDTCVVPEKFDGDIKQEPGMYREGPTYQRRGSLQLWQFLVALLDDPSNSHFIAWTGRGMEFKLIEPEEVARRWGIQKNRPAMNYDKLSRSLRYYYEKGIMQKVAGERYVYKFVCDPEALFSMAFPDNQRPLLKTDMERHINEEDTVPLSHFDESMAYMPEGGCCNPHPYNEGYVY
sequence,measurement,setting,value
TGCGCT,binding signal,FEV,"1.25 fold enrichment (6-mer frequency, TF over GST control)"
same,binding signal,ETV5,"1.28 fold enrichment (6-mer frequency, TF over GST control)"
same,binding signal,HSF1,"1.07 fold enrichment (6-mer frequency, TF over GST control)"
same,binding signal,SPIC,"1.24 fold enrichment (6-mer frequency, TF over GST control)"
same,binding signal,ELF4,"1.19 fold enrichment (6-mer frequency, TF over GST control)"
same,binding signal,ELK4,"1.46 fold enrichment (6-mer frequency, TF over GST control)"
same,binding signal,ETV2,"1.35 fold enrichment (6-mer frequency, TF over GST control)"
same,binding signal,ELF3,"1.04 fold enrichment (6-mer frequency, TF over GST control)"
same,binding signal,CRX,"1.2 fold enrichment (6-mer frequency, TF over GST control)"
same,binding signal,ETV1,"1.17 fold enrichment (6-mer frequency, TF over GST control)"
same,binding signal,ERF,"1.33 fold enrichment (6-mer frequency, TF over GST control)"
same,binding signal,ETV3L,"1.21 fold enrichment (6-mer frequency, TF over GST control)"
same,binding signal,ETS2,"1.43 fold enrichment (6-mer frequency, TF over GST control)"
same,binding signal,SPDEF,"1.19 fold enrichment (6-mer frequency, TF over GST control)"
same,binding signal,ETV7,"1.17 fold enrichment (6-mer frequency, TF over GST control)"
same,binding signal,ELF5,"1.15 fold enrichment (6-mer frequency, TF over GST control)"
same,binding signal,ETV3,"1.24 fold enrichment (6-mer frequency, TF over GST control)"
same,binding signal,ETV6,"1.24 fold enrichment (6-mer frequency, TF over GST control)"
